Results taken from ChEMBL document CHEMBL4513216, “Probing the Open Global Health Chemical Diversity Library for Multistage-Active Starting Points for Next-Generation Antimalarials” (ACS Infect Dis, 2020).
Out of some 68,000 compounds screened, about 2,700 (4%) showed an effect of 50% or more. The sample as a whole holds a higher share of strong results than the screen did.

These compounds were tested on Plasmodium berghei (assay: Screen against P. berghei liver stage (PbLuc), transformed with Luciferase, at 2uM). Conditions: tested at 2 uM.
Assay type: functional, HepG2

SMILES	INHIBITION [%]
CC(C)CN1CCN(C(=O)Nc2cc(C(F)(F)F)c[nH]c2=O)CC1	54.85
CC(Cc1cccs1)NC(=O)CCn1cccn1 (stereo not drawn)	0.66
COCCOCC(=O)Nc1ccc(F)cc1C	52.74
O=C(CN1CCC(c2cccc(F)c2)C1)NCc1ccco1 (stereo not drawn)	51.21
Cc1ncsc1CN(Cc1ccccc1)Cc1ncc[nH]1	-43.51
Cc1nn(C)c(Cl)c1C(=O)NCC1(C(N)=O)CCOCC1	32.02
Cc1cc(C(=O)NC2(c3ccc(Br)cc3)CC2)n(C)n1	-25.71
Cn1cc(CN2CCc3c(COCC4CC4)cncc3C2)cn1	-11.66
Fc1cnc(N2CCn3c(CN4CCCC4)nnc3C2)nc1	-55.08
Cn1cc(N2CCN(c3ccc(C#N)cc3Br)CC2=O)cn1	42.2
CN(Cc1cccnc1)C1CC2(CCN(Cc3ccccn3)CC2)C1	27.9
O=C(NCc1ccccn1)NCC(O)c1ccccc1C(F)(F)F (stereo not drawn)	-19.62
CNS(=O)(=O)c1ccc(C(=O)NCc2ccnc(OC)c2)cc1	27.44
CC(C)CC(C)N(C)C(=O)CCn1cccn1 (stereo not drawn)	62.51
CN(Cc1ccccc1CN1CCCC1)C(=O)c1c[nH]c(=O)[nH]1	0.31
CCc1nc(-c2ccc(NC(=O)N3CCC4(CC3)OCCO4)cc2)no1	-16.82
Cn1nc(C2CCN(C(=O)c3cnccn3)C2)cc1CCO (stereo not drawn)	-18.15
O=C1NCCN1C1CCN(CC(O)c2ccccc2F)CC1 (stereo not drawn)	-54.48
O=C(COc1ccc(Cl)cc1)NCc1nncn1C1CC1	24.36
CCc1nc(C2CCCN(C(=O)CCn3ccccc3=O)C2)no1 (stereo not drawn)	54.92
Cc1ccc(N2CC3(COCCN(Cc4ccncc4)C3)OCC2=O)s1 (stereo not drawn)	-37.34
COCCOCC(=O)NCCCOC1CCCc2ccccc21 (stereo not drawn)	12.22
Cn1c(C(=O)N2CC[C@@]3(O)CCCC[C@H]3C2)cc2ccccc21	5.04
NCC1CCN(C2CCN(c3ccc(-c4ccco4)cc3)CC2)C1 (stereo not drawn)	74.44
CC(C)(C)N1CCN(C(=O)Nc2cc(C(F)(F)F)c[nH]c2=O)CC1	-32.3
Cc1ccc(-n2ccnc2)c(C(=O)NCCCN(C)C)c1	20.21
COCC(=O)N1CCn2c(COc3cccnc3)cnc2C1C (stereo not drawn)	-28.81

SMILES	INHIBITION [%]
CN(Cc1ccccc1CN1CCCC1)C(=O)c1c(O)cccc1O	54.29
CCN(CCS(=O)(=O)CC)CC1CCCO1 (stereo not drawn)	1.03
Cc1ccc(CCNC(=O)Cn2nc(C)n(Cc3ccccc3)c2=O)s1	-8.8
Cc1nc(N2CCC(CN3CCCC3)CC2)c2cnn(C)c2n1	7.08
CCN(CC)CC1CN(Cc2ccc(C)s2)Cc2nccn2C1 (stereo not drawn)	-0.18
CCOc1cc(C(=O)N2CCCC(c3noc(C(C)C)n3)C2)ccn1 (stereo not drawn)	64.16
COC[C@H](C)Nc1cc(C)c2ccc(SC)cc2n1	45.56
CS(=O)(=O)c1cccc(OCC(=O)N2CCCC2c2ccc[nH]2)c1 (stereo not drawn)	9.27
Cc1nsc(NC(=O)N2CCC(C(C)(C)O)CC2)n1	-0.55
CC(C)C(CCO)NC(=O)Nc1ccc(-c2csnn2)cc1 (stereo not drawn)	12.78
Cc1nnc(CN2C[C@H](NC(=O)C3CCOCC3)[C@@H](C(C)C)C2)s1	-29.43
Fc1ccc(OCCNC2CCN(Cc3ccncc3)CC2)c(F)c1	4.19
CCN(C)S(=O)(=O)N1CCC(C(O)c2ccc(Cl)cc2)CC1 (stereo not drawn)	-11.41
Cc1cc(C)nc(C2CCN(c3ccncn3)C2)n1 (stereo not drawn)	80.06
CCCc1n[nH]c(C2CN(C(=O)CCn3cc(C)cn3)CCO2)n1 (stereo not drawn)	14.21
CN(CCNC(=O)N1CCN(Cc2ccon2)CC1)c1ccccc1	-5.97
COc1ccc2nnc(CCC(=O)Nc3nc4c(s3)CCCC4)n2n1	21.57
Cc1cccc(-c2ccc3nc(C4CCN(CC5CC5)CC4)nn3c2)c1	-48.77
COc1ccc(OCc2cc(C(=O)N3CCC(O)CC3)n[nH]2)c(Cl)c1	8.57
CC(C)Nc1cc(-c2c[nH]nc2C2CCN(C(=O)C3CCC3)C2)ccn1 (stereo not drawn)	16.43
CN1CCN(S(=O)(=O)c2cccc(S(=O)(=O)C3CCS(=O)(=O)C3)c2)CC1 (stereo not drawn)	28.43
Cc1ccccc1-c1cc(NC(=O)NC2CC2)n(CCO)n1	57.75
O=C(Cn1cc(C(=O)O)ccc1=O)Nc1ccc(F)cc1Cl	-5.95
CC(C)SCC(=O)NCc1cc2n(n1)CCCN(C1CCCCC1)C2	50.02
c1cnc(N2CCCC3(CCN(CC4CCC4)C3)C2)nc1 (stereo not drawn)	-20.98
COC(=O)c1ccc(Cl)c(NS(=O)(=O)c2cnn(C)c2)c1	50.48
